Calls of active or inactive are those of the source.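 The calls were made as follows, unless noted: active = normalized viability below 100% at a tested concentration; inactive = the rest.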
Tests used:
[1] = viability loss with induced miR-34 in A549 – imaging, A549 dox-inducible miR-34, nuclei and caspase counts, primary screen (AID 1347080;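 active = compounds whose cell count with miR-34 switched on is under 0.7 times the count with it off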); details: A549 miR-34 inducible, Hoechst nuclei count, 48 h
[2] = MELAS cybrid and Rieske KO viability enhancers – cell-based, MELAS cybrids, Rieske KO mouse fibroblasts, CellTiter-Glo, primary screen (AID 1508586;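 active = mean z-score across replicates of 1.96 or higher in either the MELAS or the Rieske mutant cell line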;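 also: z relative to plate mean and SD of compound and empty wells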); details: low glucose
[3] = drug combination growth inhibition, ovarian cancer – cell-based, oncology-focused library, rucaparib conditional, profiling panel (AID 1508598); details: patient-derived ovarian cancer cells, CellTiter-Glo viability, 144 h, stronger effect = lower value
[4] = stronger effect = lower value, cell number ratio, induced over uninduced
[5] = measured here: relative caspase fold change +Dox/-Dox
[6] = measured here: total cells with miR-34 induction, stronger effect = lower value
[7] = measured here: total cells without miR-34 induction
[8] = MELAS cybrid survival, CellTiter-Glo 48 h, stronger effect = higher value
[9] = Rieske KO mouse fibroblast survival, CellTiter-Glo 72 h
[10] = at 0.000305 µM, OCI-C5x cells, with rucaparib 10 µM, 100% = cells with rucaparib alone
[11] = at 0.000305 µM, OCI-C5x cells, without rucaparib
[12] = at 0.000305 µM, OCI-P5x cells, with rucaparib 20 µM, 100% = cells with rucaparib alone
[13] = at 0.000305 µM, OCI-P5x cells, without rucaparib
[14] = at 0.00122 µM, OCI-C5x cells, with rucaparib 10 µM, 100% = cells with rucaparib alone
[15] = at 0.00122 µM, OCI-C5x cells, without rucaparib
[16] = at 0.00122 µM, OCI-P5x cells, with rucaparib 20 µM, 100% = cells with rucaparib alone
[17] = at 0.00122 µM, OCI-P5x cells, without rucaparib
[18] = at 0.00488 µM, OCI-C5x cells, with rucaparib 10 µM, 100% = cells with rucaparib alone
[19] = at 0.00488 µM, OCI-C5x cells, without rucaparib
[20] = at 0.00488 µM, OCI-P5x cells, with rucaparib 20 µM, 100% = cells with rucaparib alone
[21] = at 0.00488 µM, OCI-P5x cells, without rucaparib
[22] = at 0.0195 µM, OCI-C5x cells, with rucaparib 10 µM, 100% = cells with rucaparib alone
[23] = at 0.0195 µM, OCI-C5x cells, without rucaparib
[24] = at 0.0195 µM, OCI-P5x cells, with rucaparib 20 µM, 100% = cells with rucaparib alone
[25] = at 0.0195 µM, OCI-P5x cells, without rucaparib
[26] = at 0.0781 µM, OCI-C5x cells, with rucaparib 10 µM, 100% = cells with rucaparib alone
[27] = at 0.0781 µM, OCI-C5x cells, without rucaparib
[28] = at 0.0781 µM, OCI-P5x cells, with rucaparib 20 µM, 100% = cells with rucaparib alone
[29] = at 0.0781 µM, OCI-P5x cells, without rucaparib
[30] = at 0.313 µM, OCI-C5x cells, with rucaparib 10 µM, 100% = cells with rucaparib alone
[31] = at 0.313 µM, OCI-C5x cells, without rucaparib
[32] = at 0.313 µM, OCI-P5x cells, with rucaparib 20 µM, 100% = cells with rucaparib alone
[33] = at 0.313 µM, OCI-P5x cells, without rucaparib
[34] = at 1.25 µM, OCI-C5x cells, with rucaparib 10 µM, 100% = cells with rucaparib alone
[35] = at 1.25 µM, OCI-C5x cells, without rucaparib
[36] = at 1.25 µM, OCI-P5x cells, with rucaparib 20 µM, 100% = cells with rucaparib alone
[37] = at 1.25 µM, OCI-P5x cells, without rucaparib
[38] = at 5 µM, OCI-C5x cells, with rucaparib 10 µM, 100% = cells with rucaparib alone
[39] = at 5 µM, OCI-C5x cells, without rucaparib
[40] = at 5 µM, OCI-P5x cells, with rucaparib 20 µM, 100% = cells with rucaparib alone
[41] = at 5 µM, OCI-P5x cells, without rucaparib

Cc1[nH]c(C=C2C(=O)Nc3ccc(S(=O)(=O)N(C)c4cccc(Cl)c4)cc32)c(C)c1C(=O)N1CCN(C)CC1
inactive: fold change [1, 4] 0.944 | z-score [2, 8] -0.734 | viability [3, 10] 109% | viability [3, 11] 113% | viability [3, 12] 106% | viability [3, 13] 104% | viability [3, 14] 117% | viability [3, 15] 112% | viability [3, 18] 118% | viability [3, 19] 113% | viability [3, 22] 116% | viability [3, 23] 126% | viability [3, 26] 120% | viability [3, 27] 125% | viability [3, 28] 104% | viability [3, 29] 102% | viability [3, 30] 122% | viability [3, 31] 131% | viability [3, 32] 113% | viability [3, 33] 107% | viability [3, 34] 138% | viability [3, 35] 151% | viability [3, 36] 114% | viability [3, 37] 107% | viability [3, 38] 133% | viability [3, 39] 126% | viability [3, 40] 102%
0.91: fold change [1, 5]
-1.1: z-score [2, 9]
active: viability [3, 16] 92.9% | viability [3, 17] 98.8% | viability [3, 20] 89.6% | viability [3, 21] 96.9% | viability [3, 24] 96.9% | viability [3, 25] 94.2% | viability [3, 41] 58.4%
3230: cell count [1, 7]
3050: cell count [1, 6]

OCCn1cc(-c2ccc3c(c2)CCC3=NO)c(-c2ccncc2)n1
0.407: z-score [2, 9]
0.852: fold change [1, 5]
active: viability [3, 12] 91.8% | viability [3, 13] 92.8% | viability [3, 17] 92.9% | viability [3, 19] 92.1% | viability [3, 28] 99% | viability [3, 32] 95.5% | viability [3, 33] 93.7% | viability [3, 36] 90.7% | viability [3, 37] 96.5% | viability [3, 40] 88.8% | viability [3, 41] 98%
7730: cell count [1, 7]
inactive: fold change [1, 4] 1.01 | z-score [2, 8] -0.459 | viability [3, 10] 116% | viability [3, 11] 107% | viability [3, 14] 114% | viability [3, 15] 113% | viability [3, 16] 103% | viability [3, 18] 120% | viability [3, 20] 103% | viability [3, 21] 101% | viability [3, 22] 116% | viability [3, 23] 121% | viability [3, 24] 102% | viability [3, 25] 101% | viability [3, 26] 115% | viability [3, 27] 122% | viability [3, 29] 103% | viability [3, 30] 118% | viability [3, 31] 125% | viability [3, 34] 118% | viability [3, 35] 131% | viability [3, 38] 124% | viability [3, 39] 137%
7830: cell count [1, 6]

Cc1cc(Nc2ccc(NC(=O)c3ccc(Nc4ccnc5ccccc45)cc3)cc2)nc(N)n1
6210: cell count [1, 7]
0.411: fold change [1, 5]
6080: cell count [1, 6]
inactive: fold change [1, 4] 0.978 | z-score [2, 8] -0.384
-1.35: z-score [2, 9]

CC(C)(C)C(=O)Nc1ccc2c(c1)C(=O)C(=O)c1ccccc1-2
inactive: fold change [1, 4] 1.31 | z-score [2, 8] 0.258 | viability [3, 10] 109% | viability [3, 11] 109% | viability [3, 14] 127% | viability [3, 15] 103% | viability [3, 18] 116% | viability [3, 19] 114% | viability [3, 22] 119% | viability [3, 23] 112% | viability [3, 26] 118% | viability [3, 27] 113% | viability [3, 31] 112% | viability [3, 34] 114% | viability [3, 35] 113% | viability [3, 36] 103% | viability [3, 37] 104% | viability [3, 39] 107%
833: cell count [1, 6]
active: viability [3, 12] 95.2% | viability [3, 13] 90.7% | viability [3, 16] 99.1% | viability [3, 17] 91.1% | viability [3, 20] 78.7% | viability [3, 21] 63.1% | viability [3, 24] 79% | viability [3, 25] 64.3% | viability [3, 28] 63.5% | viability [3, 29] 45.6% | viability [3, 30] 81.1% | viability [3, 32] 29.6% | viability [3, 33] 18.8% | viability [3, 38] 70.9% | viability [3, 40] 2.26% | viability [3, 41] 7.62%
636: cell count [1, 7]
-7.92: z-score [2, 9]
0.69: fold change [1, 5]

CC(=O)OC1C(=O)[C@]2(C)C(O)CC3OC[C@@]3(OC(C)=O)C2C(OC(=O)c2ccccc2)[C@]2(O)CC(OC(=O)C(O)C(NC(=O)c3ccccc3)c3ccccc3)C(C)=C1C2(C)C (stereo not given in full)
inactive: fold change [1, 4] 0.984 | z-score [2, 8] 1.51
0.702: fold change [1, 5]
1380: cell count [1, 7]
0.434: z-score [2, 9]
1360: cell count [1, 6]

C=CS(=O)(=O)NC1CCN(C(=O)CNc2cc(I)c(Cl)cc2OC)CC1
active: viability [3, 12] 97.3% | viability [3, 25] 96.9% | viability [3, 29] 90.5% | viability [3, 31] 93.3% | viability [3, 32] 93.4% | viability [3, 33] 95.6% | viability [3, 36] 96.2% | viability [3, 37] 84.8% | viability [3, 40] 90.8% | viability [3, 41] 86%
inactive: fold change [1, 4] 1.09 | z-score [2, 8] 0.491 | viability [3, 10] 129% | viability [3, 11] 112% | viability [3, 13] 100% | viability [3, 14] 117% | viability [3, 15] 106% | viability [3, 16] 108% | viability [3, 17] 101% | viability [3, 18] 110% | viability [3, 19] 116% | viability [3, 20] 103% | viability [3, 21] 102% | viability [3, 22] 117% | viability [3, 23] 102% | viability [3, 24] 101% | viability [3, 26] 121% | viability [3, 27] 107% | viability [3, 28] 107% | viability [3, 30] 119% | viability [3, 34] 111% | viability [3, 35] 106% | viability [3, 38] 117% | viability [3, 39] 105%
0.391: fold change [1, 5]
1.48: z-score [2, 9]
4400: cell count [1, 6]
4020: cell count [1, 7]

COC1C[C@H]2CCC(C)[C@@](O)(O2)C(=O)C(=O)N2CCCC[C@H]2C(=O)OC(C(C)CC2CCC(OC(=O)C(C)(CO)CO)C(OC)C2)CC(=O)C(C)C=C(C)C(O)C(OC)C(=O)C(C)CC(C)C=CC=CC=C1C (stereo not given in full)
3980: cell count [1, 6]
0.974: fold change [1, 5]
inactive: fold change [1, 4] 1.08 | z-score [2, 8] 0.432
0.402: z-score [2, 9]
3690: cell count [1, 7]

— PubChem BioAssay
